Screens as filed in PubChem.
Shiga inhibitor: Shiga toxin inhibition. hit rate 9.2% among 290,000. inhibition, % at 38.7 µM. Vero cells, Shiga toxin protein synthesis inhibition reporter; in the data active means inhibition mostly above about 28%, no sharp cut-off; inactive means mostly below about 43%; further: 0% is about no effect
HCMV inh: human cytomegalovirus inhibition | HFF cells, HCMV-luciferase reporter, 72 h; stronger effect = lower value | activity change, negative = inhibition, % at 57.5 µM | hit rate 4.5% among 410,000 | AID 1259415; in the data active means activity change below about -60%; inconclusive means no clear call, values can overlap the other calls; inactive means above about -39%; further: on the % scale 0 is the no-effect control and ±100 the full control effect
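Two compound doses tested in HFFs infected with HCMV-luciferase, MOI 1 PFU/cell, 72 h at 37C. Lysate luminescence read with OneGlo; data normalized against buffer-only and 10uM Salinomycin inhibitor controls.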
Pf growth 96h: P. falciparum growth inhibition at 96 hour, primary screen for plastid delayed-death inhibitors. hit rate 6.9% among 320,000. AID 504834. Potency, µM (titrated, usually from 28.7 µM), inactives show at the highest dose activity change, negative = inhibition, actives largely listed as inhibitors. P. falciparum luciferase reporter growth, 96 h; further: potency means the concentration at half of the fitted maximal effect; on the % scale 0 is the no-effect control and ±100 the full control effect
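Plates of compound plus infected erythrocytes (2% hematocrit, 0.05% parasitemia final) incubate 96 hours, 37 C, 5% CO2. Detection reagent added; reduced luminescence from the parasites' luciferase reporter flags inhibition.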
HCV inhibitor: HCV inhibition; Huh7.5.1 HCVcc-Cre infection, luciferase reporter, 44 h; Potency, µM (top dose mostly 41.8 µM), for the others: at the top dose activity change, negative = inhibition, usual class: inhibitors; hit rate 3.4% among 340,000; AID 651820; further: potency means the concentration at half of the fitted maximal effect; on the % scale 0 is the no-effect control and ±100 the full control effect
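1,000 cells/well; 4 h culture; + compound; + HCVcc-Cre (~0.5 moi); 44 h; luciferase substrate, RT 15 min; read 15 sec.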
CHX counter: counter-screen for Shiga toxin inhibitors: cycloheximide protein synthesis inhibition | max response, % | cell reporter, cycloheximide protein synthesis inhibition counterscreen | AID 2314 | hit rate 12% among 300,000; in the data active means max response mostly above about 13%, no sharp cut-off; inactive means mostly below about 14%; further: read at 38.3 µM for the half of the compounds with a filed dose; 0% is about no effect
Pf growth 48h: inhibits P. falciparum growth in the first generation, 48 h; Potency, µM (titrated, usually from 28.7 µM), without a hit: at the top dose activity change, negative = inhibition, actives largely listed as inhibitors; P. falciparum luciferase growth in erythrocytes, 48 h; hit rate 5.9% among 310,000; further: potency means the concentration at half of the fitted maximal effect; on the % scale 0 is the no-effect control and ±100 the full control effect
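Cell-based growth assay: transgenic P. falciparum expressing firefly luciferase, cultured in red cells within RPMI 1640 containing 0.5% w/v Albumax, 24 mM bicarbonate and gentamycin. A drop in luciferase activity indicates inhibition.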
* hit, by the source's call; i = inactive; ? = inconclusive; · = no result given; + = active, no number; [ ] = another dose, or the depositor's remark. Rows were chosen to be rich in hits. Some 21% of all compounds tested hit in one or more screens of this group. Unless noted, the call rests on the fitted dose curve; in most records, active means well fitted inhibition curve with a large enough effect; inconclusive means small, poorly fitted or top-dose-only effect, or another doubt; inactive means no such curve, though single readings can be large or run the other way.

SMILES	Shiga inhibitor	HCMV inh	Pf growth 96h	HCV inhibitor	CHX counter	Pf growth 48h
Cc1ccc(N/C=C(\[N+](=O)[O-])S(=O)(=O)c2ccccc2)cc1	-2	-21	14%	-3%	1	9%
COc1ccc(CNC(=O)c2cc(COc3c(F)cccc3F)on2)cc1OC	5	?	?	?	0	?
COc1ccc(OC)c(NC(=O)C(=S)NC2CCCCC2)c1	1	-28	7%	-16%	11	?
CC(C)C[C@@H](C(=O)O)N(Cc1cccc(CN([C@@H](CC(C)C)C(=O)O)S(C)(=O)=O)c1)S(C)(=O)=O	-4	-20	82%	14%	-2	48%
Cc1ccc(C(=O)Nc2cccc(C(=O)N3CCOCC3)c2)cc1	70	80	315%	2%	18	·
Cn1c(Cn2nnc3ccccc32)nnc1SCC(=O)N1c2ccccc2CCc2ccccc21	-15	-20	19%[5.75 µM]	-10%	-1	?
N#C/C(=C\c1cccc(O)c1)C(=O)N1CCCCC1	·	5	?	7%	12	?
C/C(=N\NC(=O)C1CC1)c1ccc(C)cc1C	·	0	·	12%	·	·
CCC(=O)Nc1ccc(C(=O)c2ccccc2)cc1	35	29	5%	-7%	20*	32%
COc1ccc(NC(=O)c2ncoc2-c2ccco2)cc1Cl	·	-22	·	·	·	·
Cc1ccc(CNC(=O)CN(c2ccc(Cl)cc2)S(C)(=O)=O)cc1	·	19	?	5%	12*	-12%
O=C(Nc1cccc(S(=O)(=O)N2CCCCC2)c1)c1ccc2ccccc2n1	-21	-2	0%	?	25*	-19%
COCCn1c(C)cc(C(=O)COC(=O)c2cc3c(s2)CCC3)c1C	95*	0	30%[5.75 µM]	13%	30*	27%
CC(C)[C@H](NC(=O)OCc1ccccc1)C(=O)OCc1cc(=O)oc2cc(O)ccc12	14	1	?	17%	15	-28%
CCOC(=O)c1ccc(NC(=O)C2(c3ccc(OC)cc3)CCCC2)cc1	11	-30	?	-15%	8	5.9µM*
O=c1c2ccccc2nc(-c2ccccc2)n1Cc1ccco1	2	29	?	-6%	-6	-16%
O=C(Oc1ccc(-c2cnc3ccccc3n2)cc1)c1ccco1	64	119	·	?	23*	171%
O=C1c2ccccc2C(=O)N1CCOc1ccccc1Cl	-18	35	-46%	16%	-3	1%
Cc1ccc(CNC(=O)C(=O)NCC(c2ccc3c(c2)OCO3)N2CCOCC2)cc1 (stereo not drawn)	·	-18	·	·	·	·
CCCN(CCC)C(=O)Cc1coc2ccc3ccccc3c12	-11	-20	·	-19%	15	12µM*
CC(=O)Nc1ccc(NC(=O)C(c2ccccc2)N2Cc3ccccc3C2=O)cc1 (stereo not drawn)	·	4	·	·	·	·
CCS(=O)(=O)N1CCC(C(=O)NCCc2ccccc2)CC1	-13	-13	1.5µM*	12%	-4	27%
O=C(OC1CCCCC1)c1ccc(NC(=O)C2CCCCC2)cc1	13	-12	12µM*	25µM*	10	·
O=C(O)CNC(=O)c1ccc(S(=O)(=O)N2CCOCC2)cc1	-10	-24	-14%	11%	-4	·
Cc1occc1-c1nnc(SCC(=O)Nc2nc(C(C)(C)C)cs2)o1	50*	-69*	·	?	27*	44%
SMILES	Shiga inhibitor	HCMV inh	Pf growth 96h	HCV inhibitor	CHX counter	Pf growth 48h
Cc1ccc(N(CC(=O)NCCSCc2ccco2)S(=O)(=O)c2ccc(C)cc2)cc1	-12	?	6.6µM*	?	-1	?
Cc1cccc(C(=O)NN/C=C/C(=O)c2ccccc2)c1	56*	-36	110%	-4%	31*	-15%
Cc1cc(C)n(NC(=S)NC2CCCCC2)c(=O)c1C#N	-7	5	47%	5%	13	34%
O=C(CN1CCCCC1)Nc1ccc(C(F)(F)F)cc1Cl	3	-70*	52%	6%	13	-3%
Oc1cccc(C(=S)N2CCCCC2)c1	19	?	?	-11%	-1	39%
CCC(C)NC(=O)c1ccc(NS(=O)(=O)c2ccc3[nH]c(=O)[nH]c3c2)cc1 (stereo not drawn)	13*	-1	?	2%	28	23%
Cc1cccc(C)c1NC(=O)CN(C)C(=O)c1ccc(COc2ccccc2)cc1	40	-9	-3%	?	20*	-1%
O=C(C1CCCN(S(=O)(=O)Cc2ccccc2)C1)N1CCC(Cc2ccccc2)CC1 (stereo not drawn)	-12	-5	?	?	-6	·
Cc1csc2nc(COc3ccc(NC(=O)C(C)C)cc3)cc(=O)n12	·	37	·	·	·	·
O=[N+]([O-])c1cc(/C=N/Nc2nc(N3CCOCC3)nc(N3CCOCC3)n2)ccc1Cl	-10	-17	-9%	-11%	-2	5%
O=C(NCCc1nnc2ccccn12)c1cccs1	51*	-17	62%	22%	36*	70%
CCOc1ccc(NC(=O)Cc2ccccc2)cc1	104*	165	0%	-27%	93*	155%
CC(=O)Nc1cc2ccccc2oc1=O	22	-26	235%	11%	13	10%
O=[N+]([O-])c1cccc(C2=N[C@@H](Cc3ccccc3)CO2)c1	+	·	·	·	53*	·
NNc1nc2c(F)cc(F)cc2s1	82*	56	36%	-10%	70*	63%
CN(CC1CCCO1)S(=O)(=O)c1ccc(C(=O)Nc2nc3cc4c(cc3s2)OCO4)cc1 (stereo not drawn)	11	-85*	?	?	12	?
CCOc1ccccc1NC(=O)Cn1nnc2sc(-c3ccccc3)cc2c1=O	·	-10	·	·	·	·
COc1ccc(NC(=O)NCCn2nnc3cc(S(=O)(=O)N(C)C)ccc32)cc1	·	6	·	·	·	·
c1ccc(Cn2c(-c3ccccc3)nc3nc4ccccc4nc32)cc1	3	?	?	?	-5	0%
COCCCn1c(=N)c(C(=O)NC2CCCCC2)cc2c(=O)n3ccccc3nc21	9	-22	101%	-11%	-3	5%
CCOc1ccc(-c2cc(C(=O)N/N=C/c3cccnc3)c3ccccc3n2)cc1	62*	-16	?	-25%	26*	21%
Cc1cccc(-c2nc(S(=O)(=O)c3ccccc3)c(N3CCN(c4ccccc4)CC3)o2)c1	·	-7	·	·	·	·
